Data on five compounds can be found in PubChem BioAssay.

Calls of active or inactive are those of the source.

Assay [1] can be described thus: small molecules captured by biotinylated probe aFSTL3 – biochemical, small-molecule microarray, fluorescence 635/667, stem cell growth factor project, primary screen (AID 1064).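 Further: measures binding of the biotinylated anti-FSTL3 antibody to printed compounds.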 Particulars: higher = more signal.
Assay [2] in a line: binders from COS7 lysate, DM2A8 probe, primary screen, torsin A project, cell lysate, small-molecule microarray, fluorescence 635/667 (AID 1065). Particulars: higher = more signal, COS7 lysate expressing mutant human TOR1A.
A short description of assay [3]: small molecules captured by biotinylated probe aFGF2 – biochemical, small-molecule microarray, fluorescence 635/667, stem cell growth factor project, primary screen (AID 1067).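 Further: measures binding of biotinylated aFGF2 protein to printed compounds on slides; z-score merges feature fluorescence and signal-to-noise across triplicate slides.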 Particulars: higher = more signal.
Assay [4] in a line: small molecules captured by biotinylated probe aFGF10 – biochemical, small-molecule microarray, fluorescence 635/667, stem cell growth factor project, primary screen (AID 1071).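 Further: score merges 667 nm spot intensity and signal to noise from triplicate slides.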 Particulars: higher = more signal.
Assay [5] concerns the target Neurogenic locus notch homolog protein 2 (Homo sapiens) (UniProt Q04721). Briefly: small molecules binding Notch2 protein – biochemical, small-molecule microarray, 635 nm fluorescence, stem cell growth factors, primary screen (AID 1073). Particulars: higher = more signal.
Assay [6] addresses Pro-neuregulin-1, membrane-bound isoform (Homo sapiens) (UniProt Q02297). The assay is described as follows: small molecules binding neuregulin-1 protein – biochemical, small-molecule microarray, fluorescence 635/667, psychiatric disease protein project, primary screen (AID 1075).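 Further: score combines 667 nm spot fluorescence with signal to noise.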 The following applies: NRG1 binding, 635 nm fluorescence, higher = more signal.
Assay [7] concerns Neuregulin-1 EGF-like domain. The assay is described as follows: small molecules binding NRG1 EGF domain – biochemical, small-molecule microarray, 635 nm fluorescence, primary screen (AID 1081).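 Further: binding of the protein to compounds printed on small-molecule microarray slides.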 The following applies: higher = more signal.
Assay [8] in a line: FRG1 expression reporter modulators in myotubes – cell-based, C2C12 myotubes, firefly/Renilla luciferase, luminescence, FRG1 inhibition for FSHD, primary screen (AID 1084). Particulars: FRG1 promoter luciferase, higher = more signal, called active from +8 up or from −8 down.
Assay [9] can be described thus: small molecules captured by biotinylated probe aFST – biochemical, small-molecule microarray, fluorescence 635/667, stem cell growth factor project, primary screen (AID 1086).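 Further: score merges 667 nm fluorescence with signal-to-noise of each printed compound spot.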 Particulars: higher = more signal.
Assay [10] can be described thus: binders of probe aHhip on microarray, primary screen, stem cell growth factor project, biochemical, small-molecule microarray, fluorescence 635/667 (AID 1087).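 Further: score merges spot fluorescence at 667nm with spot signal to noise ratio.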 Particulars: higher = more signal.
Assay [11] deals with PRMT1 (protein arginine N-methyltransferase 1). The assay is described as follows: small molecules binding arginine methyltransferase PRMT1 – biochemical, small-molecule microarray, 635 nm fluorescence, primary screen (AID 1088).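 Further: binding of Prmt1 protein to compounds spotted on small-molecule microarray slides.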 The following applies: higher = more signal.
A short description of assay [12]: growth effects on S. cerevisiae YJM789 – YJM789 clinical isolate, OD600, 24 h, basal, primary screen (AID 1089).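 Further: growth of clinical yeast isolate S. cerevisiae YJM 789 seeded 1000 cells per well; test concentration not given here.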 Particulars: higher = more signal, called active from +8 up or from −8 down.
Assay [13] in a line: S. pombe growth modifiers, basal conditions – strain 972, OD600, 24 h, no modulator, primary screen (AID 1090).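 Further: basal condition with compound alone and no growth modifier present; test concentration not given here.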 Particulars: S. pombe 972 growth, higher = more signal, called active from +8 up or from −8 down.
A short description of assay [14]: budding yeast growth modifiers under rapamycin – strain BY4716, OD600, 96 h, primary screen (AID 1091). Further: test concentration not given here. The following applies: S. cerevisiae BY4716 + rapamycin, higher = more signal, called active from +8 up or from −8 down.
For assay [15], the target named is Torsin-1A-interacting protein 2 (Homo sapiens) (UniProt Q8NFQ8). Briefly: small molecules binding lysate-expressed LULL1 – cell lysate, human LULL1 lysate, 635/667 nm fluorescence, primary screen (AID 1092).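 Further: probe is lysate of COS7 cells overexpressing human LULL1; score merges per-feature 667 nm fluorescence with signal-to-noise.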 The following applies: small-molecule microarray, hLULL1 lysate binding, 635 nm fluorescence; higher = more signal.
Chain of Torsin-1A-interacting protein 2 (Homo sapiens) (Q8NFQ8 whole entry, looked up): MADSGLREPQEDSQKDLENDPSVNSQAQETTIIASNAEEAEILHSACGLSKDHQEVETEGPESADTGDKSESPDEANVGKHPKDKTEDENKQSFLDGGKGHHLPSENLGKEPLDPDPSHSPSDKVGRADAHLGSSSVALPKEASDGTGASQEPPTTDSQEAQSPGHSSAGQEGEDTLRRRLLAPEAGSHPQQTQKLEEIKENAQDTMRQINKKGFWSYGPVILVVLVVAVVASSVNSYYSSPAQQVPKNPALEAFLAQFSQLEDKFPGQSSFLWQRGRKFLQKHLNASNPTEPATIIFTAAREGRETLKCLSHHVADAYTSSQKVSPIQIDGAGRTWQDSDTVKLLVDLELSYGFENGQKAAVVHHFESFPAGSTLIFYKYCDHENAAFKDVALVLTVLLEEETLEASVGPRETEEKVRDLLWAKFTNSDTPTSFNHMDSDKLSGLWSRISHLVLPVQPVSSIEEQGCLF
Assay [16] can be described thus: optical density change of DRC41 E. coli – strain DRC41, OD650, 24 h, E. coli filamentation project, primary screen (AID 1093).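 Further: MC1000 strain lacking acrAB efflux and sulA so SOS filamentation is blocked; test concentration not given here.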 Particulars: E. coli DRC41 growth, higher = more signal, called active from +8 up or from −8 down.
Assay [17] in a line: probe aLefty2 binding to arrayed compounds – biochemical, biotinylated probe, 635/667 nm fluorescence, primary screen (AID 1094).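 Further: score merges spot fluorescence near 667 nm with spot signal-to-noise ratio.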 Particulars: small-molecule microarray, higher = more signal.
Assay [18] concerns Noggin (protein binding on small-molecule microarray). The assay is described as follows: small molecules binding Noggin protein – biochemical, 635/667 nm fluorescence, primary screen (AID 1095).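 Further: score merges 667 nm feature fluorescence with signal to noise over triplicate slides.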 The following applies: 635 nm fluorescence, higher = more signal.
Assay [19] addresses Neurogenic locus notch homolog protein 3 (Homo sapiens) (UniProt Q9UM47). The assay is described as follows: small molecules binding NOTCH3 protein – biochemical, 635/667 nm fluorescence, primary screen (AID 1096). Particulars: small-molecule microarray, 635 nm fluorescence, higher = more signal.
Assay [20] can be described thus: probe aEGFR binding to arrayed compounds – biochemical, biotinylated probe, 635/667 nm fluorescence, primary screen (AID 1097).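 Further: probe is a biotinylated anti-EGFR antibody binding compounds printed on slides; score combines fluorescence near 667 nm and signal to noise of each spot.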 The following applies: small-molecule microarray, higher = more signal.

Chain of Pro-neuregulin-1, membrane-bound isoform (Homo sapiens) (Q02297 whole entry, looked up, the tested form may be a part, canonical isoform): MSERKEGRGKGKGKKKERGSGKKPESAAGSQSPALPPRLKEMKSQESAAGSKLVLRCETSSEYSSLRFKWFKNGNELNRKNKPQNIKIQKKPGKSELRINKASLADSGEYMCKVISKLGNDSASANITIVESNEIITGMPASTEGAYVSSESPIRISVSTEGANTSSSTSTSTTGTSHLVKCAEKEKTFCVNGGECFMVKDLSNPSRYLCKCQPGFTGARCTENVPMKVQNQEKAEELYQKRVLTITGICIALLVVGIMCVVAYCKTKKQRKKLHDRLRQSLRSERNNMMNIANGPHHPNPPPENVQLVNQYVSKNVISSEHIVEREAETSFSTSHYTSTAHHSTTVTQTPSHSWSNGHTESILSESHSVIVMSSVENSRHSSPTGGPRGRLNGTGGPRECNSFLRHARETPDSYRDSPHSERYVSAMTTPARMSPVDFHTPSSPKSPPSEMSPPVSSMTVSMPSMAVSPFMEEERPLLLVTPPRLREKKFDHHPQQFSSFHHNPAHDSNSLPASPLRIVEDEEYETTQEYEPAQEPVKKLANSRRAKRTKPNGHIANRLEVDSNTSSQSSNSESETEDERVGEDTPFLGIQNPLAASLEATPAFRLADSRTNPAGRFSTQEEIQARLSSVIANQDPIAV
Chain of Neurogenic locus notch homolog protein 2 (Homo sapiens) (Q04721 whole entry, looked up, canonical isoform): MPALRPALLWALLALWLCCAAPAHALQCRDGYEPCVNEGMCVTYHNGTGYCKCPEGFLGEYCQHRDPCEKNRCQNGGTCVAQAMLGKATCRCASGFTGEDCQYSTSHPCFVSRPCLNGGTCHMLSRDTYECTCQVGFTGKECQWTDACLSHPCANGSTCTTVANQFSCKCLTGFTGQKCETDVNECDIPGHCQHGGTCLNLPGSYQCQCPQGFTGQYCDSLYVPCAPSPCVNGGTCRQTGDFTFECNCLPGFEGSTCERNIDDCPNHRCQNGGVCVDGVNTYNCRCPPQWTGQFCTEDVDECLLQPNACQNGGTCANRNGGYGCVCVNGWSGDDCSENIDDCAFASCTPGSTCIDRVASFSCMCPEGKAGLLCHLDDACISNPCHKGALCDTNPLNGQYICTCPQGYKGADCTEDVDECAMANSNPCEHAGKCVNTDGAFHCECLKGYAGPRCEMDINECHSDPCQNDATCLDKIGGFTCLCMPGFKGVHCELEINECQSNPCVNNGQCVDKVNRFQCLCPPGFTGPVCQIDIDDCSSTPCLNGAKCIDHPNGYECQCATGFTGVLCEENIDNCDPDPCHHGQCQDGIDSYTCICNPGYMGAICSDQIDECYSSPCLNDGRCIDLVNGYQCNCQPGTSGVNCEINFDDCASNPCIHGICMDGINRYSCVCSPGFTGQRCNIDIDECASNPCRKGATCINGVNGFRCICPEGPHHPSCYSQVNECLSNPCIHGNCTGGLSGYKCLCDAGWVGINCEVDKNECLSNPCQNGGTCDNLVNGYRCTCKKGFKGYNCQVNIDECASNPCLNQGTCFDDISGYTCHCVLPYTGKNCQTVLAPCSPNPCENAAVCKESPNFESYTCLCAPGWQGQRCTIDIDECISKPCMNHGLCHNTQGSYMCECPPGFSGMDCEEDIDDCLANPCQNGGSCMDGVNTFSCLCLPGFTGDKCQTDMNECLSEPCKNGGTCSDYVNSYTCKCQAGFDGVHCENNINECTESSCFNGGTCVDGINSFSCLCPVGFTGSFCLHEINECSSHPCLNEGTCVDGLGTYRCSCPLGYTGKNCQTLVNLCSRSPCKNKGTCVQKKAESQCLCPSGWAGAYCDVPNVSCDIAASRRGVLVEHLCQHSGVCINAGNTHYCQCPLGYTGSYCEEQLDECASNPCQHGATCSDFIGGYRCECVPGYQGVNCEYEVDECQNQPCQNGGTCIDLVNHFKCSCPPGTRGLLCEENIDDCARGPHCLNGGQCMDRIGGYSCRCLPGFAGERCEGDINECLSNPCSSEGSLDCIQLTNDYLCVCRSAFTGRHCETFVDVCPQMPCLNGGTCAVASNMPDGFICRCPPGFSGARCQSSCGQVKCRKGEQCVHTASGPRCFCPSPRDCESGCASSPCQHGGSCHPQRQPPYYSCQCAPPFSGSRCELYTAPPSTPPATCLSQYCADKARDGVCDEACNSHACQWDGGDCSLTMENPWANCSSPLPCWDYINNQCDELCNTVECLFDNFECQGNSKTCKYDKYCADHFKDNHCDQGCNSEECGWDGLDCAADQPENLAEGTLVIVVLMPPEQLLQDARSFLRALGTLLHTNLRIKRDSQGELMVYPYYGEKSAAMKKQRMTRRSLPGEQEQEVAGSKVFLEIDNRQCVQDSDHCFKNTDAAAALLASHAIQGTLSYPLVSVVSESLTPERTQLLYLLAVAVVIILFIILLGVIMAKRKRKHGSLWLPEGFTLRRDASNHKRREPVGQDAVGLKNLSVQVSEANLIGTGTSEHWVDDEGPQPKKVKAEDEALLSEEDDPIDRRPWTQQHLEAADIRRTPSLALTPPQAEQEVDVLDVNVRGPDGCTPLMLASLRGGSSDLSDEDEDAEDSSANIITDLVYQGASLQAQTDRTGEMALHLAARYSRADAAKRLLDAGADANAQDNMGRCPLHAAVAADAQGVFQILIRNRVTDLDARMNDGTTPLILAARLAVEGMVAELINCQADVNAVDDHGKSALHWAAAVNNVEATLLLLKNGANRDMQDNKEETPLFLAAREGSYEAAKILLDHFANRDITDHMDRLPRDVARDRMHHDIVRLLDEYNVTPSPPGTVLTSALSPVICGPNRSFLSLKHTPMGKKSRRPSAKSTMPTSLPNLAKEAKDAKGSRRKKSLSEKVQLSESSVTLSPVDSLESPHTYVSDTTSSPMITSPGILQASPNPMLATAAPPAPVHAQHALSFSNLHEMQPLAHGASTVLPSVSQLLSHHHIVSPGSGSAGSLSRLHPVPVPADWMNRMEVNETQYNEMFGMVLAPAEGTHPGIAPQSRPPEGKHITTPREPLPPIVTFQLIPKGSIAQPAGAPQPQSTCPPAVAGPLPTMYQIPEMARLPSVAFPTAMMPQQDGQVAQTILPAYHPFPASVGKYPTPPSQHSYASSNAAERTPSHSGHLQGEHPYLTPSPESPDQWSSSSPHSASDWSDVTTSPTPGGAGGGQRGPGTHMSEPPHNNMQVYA

As to `CC(C)C[C@@H]1NC(=O)[C@@]23C(=O)N[C@@H](Cc4ccccc4)C2[C@H](C)[C@@]2(C)O[C@H]2C3/C=C/CC/C=C/CNC(=O)[C@@H](C)NC1=O` (stereo not given in full), the composite z-score in [1] is -0.574; in assay [2], 0.408; in assay [3], -0.178; in [4], 0.408; in assay [5], 0.578; in assay [6], -0.418. Also, the composite z-score is 0.635 in [7]; 0.17 in assay [9]; 0.21 in assay [10]; 0.118 in [11]; -0.664 in [15]; -0.19 in assay [17]. Besides, the composite z-score in [18] was 1.28; in assay [19], 0.71; in [20], -0.162. For the same compound, the z-score is -1.05 (inactive) in [8]; 0.395 (inactive) in [12]; -0.619 (inactive) in assay [13]; -0.697 (inactive) in assay [14]; 2.82 (inactive) in assay [16].

On to `O=C1O[C@H](c2ccccc2)[C@H](c2ccccc2)N2[C@H]1[C@@H](C(=O)NC[C@H](O)c1ccccc1)[C@]1(C(=O)Nc3ccc(C#CC4(O)CCCCCC4)cc31)[C@H]2c1ccc(O)cc1`, for which the composite z-score in [1] was 0.0879; in assay [2], 0.705; in assay [3], -0.0529; in [4], 0.676; in assay [5], 1.47; in assay [6], 1.62. Further, the composite z-score in assay [7] is 1.34; in assay [9], 0.837; in assay [10], 0.131; in assay [11] it was 1.58; in assay [15], 1.41; in assay [17] it was 0.113. Also, the composite z-score came out at 0.927 in [18], 1.1 in [19] and 0.0425 in assay [20]. Also, the z-score was -0.0847 (inactive) in assay [8]; -0.307 (inactive) in assay [12]; -1.14 (inactive) in assay [13]; 0.393 (inactive) in [14]; 1.69 (inactive) in assay [16].

On to `COc1ccc([Si](C)(C)[C@H]2[C@H](CC(=O)N(CCO)Cc3ccccc3)O[C@@]3(C(=O)N(Cc4ccc(N5CCC5=O)cc4)c4ccccc43)[C@@H]2C)cc1`, for which the composite z-score in [1] was 0.278; in [2] it was 0.323; in assay [3] it was -0.128; in [4], -1.07; in [5] it was -0.741; in assay [6], 1.02. Besides, the composite z-score was 0.469 in [7]; -0.336 in assay [9]; -0.226 in [10]; 0.499 in assay [11]; 0.953 in [15]; -0.166 in [17]. The figures for the composite z-score in assay [18], in assay [19] and in [20] were -0.156, -0.813 and -0.302, respectively. The z-score in assay [8] is -2.75 (inactive); in assay [12], 0.478 (inactive); in assay [13] it was 0.617 (inactive); in assay [14], 1.96 (inactive); in [16], 1.48 (inactive).

With `C=CCN1C(=O)[C@@]2(O[C@@H](CCO)[C@H]([Si](C)(C)c3ccc(OC)cc3)[C@H]2C)c2cc(N3C(=O)c4cccc5cccc3c45)ccc21`, the composite z-score in [1] is -0.149; in assay [2], 0.0485; in assay [3], -0.113; in assay [4], 0.349; in [5] it was 0.24; in assay [6], 0.769. For the same compound, the composite z-score in assay [7] is 0.876; in [9], -0.169; in assay [10], -0.0994; in assay [11], 1.18; in [15] it was 1.15; in assay [17], -0.156. Further, the composite z-score was -0.106 in assay [18], -0.0485 in assay [19] and -0.147 in assay [20]. Further, the z-score in [8] is -1.42 (inactive); in assay [12], 2.89 (inactive); in assay [13], 1.89 (inactive); in [14], 36.3 (active); in [16], 1.93 (inactive).

As to `C[N+](C)(C)CCCC[C@@H]1NC(=O)[C@@H]2C[C@H](C(=O)NCCCCCNC(=O)CS)[C@H](c3ccc(O)cc3)N2C1=O`, the composite z-score is 0.152 in assay [1]; 0.338 in assay [2]; -0.14 in assay [3]; -1.01 in assay [4]; -1.26 in assay [5]; 1.94 in assay [6]. Besides, the composite z-score in [7] is 1.23; in assay [9], -0.288; in [10] it was 0.0274; in assay [11], 1.08; in assay [15], 2.1; in assay [17], -0.188. Further, the composite z-score in [18] is 1.39; in [19], 0.322; in assay [20] it was -0.149. Further, the z-score in assay [8] is 1.26 (inactive); in assay [12], -1.44 (inactive); in assay [13], -1.73 (inactive); in [14] it was -0.905 (inactive); in assay [16], 1.39 (inactive).
